Inconclusive results are not listed. A number with no mark means an inactive call. Active and inactive are the calls of the source. The call rests on the fitted dose curve; in most records, active means well fitted cell-killing curve with a large enough effect in the repeat runs; inconclusive means weak or mixed curves; inactive means no such curve, though single readings can be large or run the other way.
Assay: qHTS assay for identifying genotoxic compounds that show differential cytotoxicity against isogenic chicken DT40 cell lines with known DNA damage response pathways - Rad54/Ku70 mutant cell line (AID 743015); further: nearly all actives have a fitted effect of over 60% in size
Settings: DT40 Rad54/Ku70 mutant viability, CellTiter-Glo, 40 h; series mostly up to 66.8 µM; activity change, negative = cytotoxicity: at the top concentration
Text: National Center for Advancing Translational Sciences [NCATS]
NIH Chemical Genomics Center [NCGC]
U.S. Environmental Protection Agency [EPA]
National Institutes of Environmental Health Sciences [NIEHS]
National Toxicology Program [NTP]
U.S. Food and Drug Administration [FDA]
DNA repair pathways play a critical role in cellular homeostasis by repairing DNA damage induced by endogenous processes and xenobiotics. Isogenic chicken DT40 cell lines deficient in different DNA repair pathways can be used to identify genotoxic compounds and aid in characterizing the nature of the DNA damage induced. Two DNA repair-deficient cell lines with disrupted genes, Rad54/Ku70 or Rev3, were used to screen the Tox21 10K compound library. Possible genotoxicity was based on the presence of a significant increase in cytotoxicity in one or more of the DNA repair-deficient cell lines compared to that observed in the parental DNA repair-proficient cell line. CellTiter Glo viability assay (Promega, Madison, WI) was used to measure cell viability in these cells after compound treatment. This assay includes the data from the Rad54/Ku70 mutant cell line.
Tox21 Assay Protocol Summary:
300 DT40 mutant cells in 5 uL/well were dispensed into white, solid-bottom 1536-well plates using a Multidrop Combi (ThermoFisher Scientific, Waltham, MA) dispenser. After the assay plates were incubated at 37 C/5% CO2 for approximately 0.5 hour, 23 nL of compounds dissolved in DMSO, positive controls or DMSO only was transferred into the assay plate by a pintool work station (Kalypsys, San Diego, CA). The assay plates were incubated at 37 C/5% CO2 for 40 hours. After 5 uL per well of CellTiter-Glo reagent was added into each well of the assay plates, the plates were incubated for 30 min at room temperature and the luminescence intensity of the plates was measured using a ViewLux (PerkinElmer, Shelton, CT) plate reader.
On the % scale 0 is the no-effect control and ±100 the full control effect; potency means the concentration at half of the fitted maximal effect.

Row | SMILES | activity change, negative = cytotoxicity | Potency
1 | CC(C)CCO | 16% | 
2 | COc1ccc(/C=N/NC(=O)c2ccncc2)cc1OC | 5.37% | 
3 | NS(=O)(=O)c1cc2c(cc1Cl)NC(C(Cl)Cl)NS2(=O)=O (stereo not given) | 6.77% [at 30.7 µM] | 
4 | CCS(=O)(=O)CCn1c([N+](=O)[O-])cnc1C | 1.13% [at 30.7 µM] | 
5 | CCCCC(CC)C(=O)OC(C)C (stereo not given) | -0.0962% | 
6 | C=CCOc1c(Br)cc(Br)cc1Br | -3.59% | 
7 | Cc1c(C(C)C)c(=O)n(-c2ccccc2)n1C | -2.74% | 
8 | CCCCOC(=O)[C@@H](C)Oc1ccc(Oc2ccc(C(F)(F)F)cn2)cc1 | -8.9% [at 95.1 µM] | 
9 | O=P(O)(O)OCC(O)CO (stereo not given) | 6.06% | 
10 | Cc1cccc(Nc2ccncc2S(=O)(=O)NC(=O)NC(C)C)c1 | 3.6% [at 30.7 µM] | 
11 | CC(=O)Nc1ccc(C)cc1 | 0.086% | 
12 | CCN(Cc1cccc(S(=O)(=O)O)c1)c1ccccc1 | -10.4% | 
13 | OC(CCN1CCCCC1)(c1ccccc1)c1ccccc1 |  | 21.1 µM (active)
14 | FC(F)(F)c1ccc(Cl)cc1Cl | 7.33% | 
15 | CC(C)CCCC(C)CC=O (stereo not given) | 16.7% | 
16 | CCCCC(C)C(=O)O (stereo not given) | 11.6% | 
17 | CCc1nccnc1C | 5.02% | 
18 | CCCO | -8.41% | 
19 | CCC(=O)c1ccc(O)cc1 | 4.6% | 
20 | COc1ccc(NS(=O)(=O)c2ccc(N)cc2)nn1 | 6.52% [at 30.7 µM] | 

Row | SMILES | activity change, negative = cytotoxicity | Potency
21 | CO[Si](CCCCl)(OC)OC | 3.59% | 
22 | CC(=O)OC(C(=O)c1ccccc1)c1ccccc1 (stereo not given) | -7% [at 95.1 µM] | 
23 | O=C(/C=C/c1ccccc1)NCCO | -0.622% | 
24 | CC(C)COC(=O)CCCCC(=O)OCC(C)C | -0.502% | 
25 | O=S(=O)(O)SSS(=O)(=O)O | 3.34% | 
26 | CCNC(=O)NCCCOc1cccc(CN2CCCCC2)c1 | 2.87% | 
27 | CO[Si](CCCS)(OC)OC | 15.2% | 
28 | CCC1COC(=O)O1 (stereo not given) | 5.12% | 
29 | O=c1cc(O)c(Cl)c[nH]1 | 6.1% | 
30 | CC(=O)OCCCc1ccccc1 | -4.31% | 
31 | CCN1CN(CC)CN(CC)C1 | -5.7% | 
32 | C=C(C)C(=O)OCCCCCCOC(=O)C(=C)C | -20.5% | 
33 | NS(=O)(=O)c1cc2c(cc1Cl)NC(CC1CCCC1)NS2(=O)=O (stereo not given) | 5.99% [at 30.7 µM] | 
34 | C=CCOc1c(Br)cc(C(C)(C)c2cc(Br)c(OCC=C)c(Br)c2)cc1Br | 5.63% | 
35 | Cc1ccccc1C | 3.28% [at 95.1 µM] | 
36 | F[Si-2](F)(F)(F)(F)F |  | inactive
37 | O=C(O)c1ccccc1C(=O)Nc1ccc(S(=O)(=O)Nc2nccs2)cc1 | 8.58% | 
38 | CC(C)COC(=O)CC(C(=O)OCC(C)C)S(=O)(=O)O (stereo not given) | -10.4% | 
39 | NS(=O)(=O)c1ccccc1OC(F)(F)F | 1.59% | 
40 | CC(=O)c1ccc(OCC(=O)N2CCCCC2)cc1 | 2.27% | 

From PubChem BioAssay (Tox21)
